# Assay results from PubChem BioAssay.
# Several values for one entry are separate records, joined by “and”; a condition that tells them apart may be missing. Equal entries are not always repeated. Activity calls are given as the source filed them.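 The calls were made as follows, unless noted: active = inhibition at or above 50% relative to wild type and mutant plate controls; inactive = inhibition below 50%.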
# How the values were obtained:
# [1] = inhibitors of mutant huntingtin aggregation, primary screen, imaging, exon1htt(103Q)mCFP cells, high-content imaging (AID 483;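 active = visual image review flags a hit and inhibition of aggregation exceeds 20%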;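 also: compound exposure lasted 3 days before fixation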;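 as to nuclei count: percent of the per-plate median nuclei count of sample wells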); details: exon1htt(103Q)mCFP cell line, aggregate imaging, at 2 µM; inhibition of aggregation: stronger effect = higher value; nuclei count: measured here: cell count, toxicity
# [2] = inhibitors of E-selectin induction by TNFa, primary screen, imaging, HUVEC, immunofluorescence, MLSMR starter and 10KST1 sets (AID 487;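 active = visually confirmed hit in the image check and inhibition above 20%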;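 as to inhibition: signal is fraction of cell area covered by stained E-selectin grains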;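 as to nuclei count: 100% = median nuclei count of all wells on the same plate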); details: HUVEC TNFalpha-induced E-selectin immunofluorescence imaging, at 2 µM; inhibition: stronger effect = higher value; nuclei count: measured here: cell number, toxicity
# [3] = DUSP6 inhibitors restoring Erk phosphorylation by chemical complementation, primary imaging in DUSP6-transfected HeLa (AID 609;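 active = compounds giving at least 50% inhibition in the cell-based MKP-3 phosphatase rescue imaging test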;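 as to inhibition: phospho-Erk level distribution per well compared with pooled transfected vehicle control wells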); details: HeLa MKP-3 transfected, phospho-Erk imaging KS statistic, at 10 µM, cells stimulated with TPA for 15 min
# [4] = target: Dual specificity protein phosphatase 6 (Homo sapiens) (UniProt Q16828); assay: as above; details: HeLa MKP-3 transfected, phospho-Erk imaging KS statistic; at 10 µM; stronger effect = higher value; cells stimulated with TPA for 15 min
# [5] = target: Voltage-gated potassium channel subunit beta-2 (Rattus norvegicus) (UniProt P62483); assay: KvBeta enzyme negative modulators, primary screen, biochemical, NADPH fluorescence (AID 622;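 active = fluorescence slope higher than the sample average by over 3 SD, cut at about -0.22 in these data, passing the limit was not always enough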;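 also: slope of raw intensity against log time taken from 70 to 1610 s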); details: recombinant KvBeta, 4-cyanobenzaldehyde reduction, at 10 µM, stronger effect = higher value
# [6] = target: Voltage-gated potassium channel subunit beta-2 (Rattus norvegicus) (UniProt P62483); assay: KvBeta positive modulators, primary screen, biochemical, NADPH fluorescence (AID 623;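 active = NADPH fluorescence slope more negative than the mean of all samples by about 3 SD, 99.7% confidence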;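 also: fluorescence intensity change per second fitted from 20 to 320 s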); details: Recombinant KvBeta, NADPH fluorescence decrease slope, 10 min; at 10 µM; stronger effect = lower value
# [7] = target: Alpha-2C adrenergic receptor (Homo sapiens) (UniProt P18825); assay: modulators of alpha2C/GIRK thallium flux, primary screen, cell-based, HEK293 alpha2C/GIRK1/2 (AID 624;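 active = fluorescence slope after compound addition differing from the mean of all screened samples at 99.7% confidence, in either direction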;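 also: slope of fluorescence ratio to pre-addition baseline per second over 15 to 24 s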); details: thallium flux BTC fluorescence, at 10 µM, actives lie on both sides
# [8] = inhibitors of larval lipid processing in zebrafish, primary screen, whole organism, PED6 fluorescence, gall bladder and intestine (AID 686;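 active = a full or partial loss of lipid-probe fluorescence in the fish gall bladder, intestine or both, judged by eye; inactive = no fluorescence loss, or compound toxic to the fish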;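 also: larvae 5 to 7 days old with five fish per well; signal comes from phospholipase A2 cleavage of quenched PED6 carried via bile; overnight exposure to compound and PED6 before scoring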); details: Zebrafish larvae PED6 lipid processing, fluorescence scoring; screened at 20 µM (by protocol)
# [9] = inhibitors of Chlamydomonas gravitaxis, primary screen, whole organism, Chlamydomonas reinhardtii, WT vs cilia-less mutant, absorbance, 96-well (AID 463189); details: OD600 absorbance, 2 days, at 10 µM, stronger effect = higher value;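 also: 0% = wild type cc124 cells in DMSO and 100% = ciliumless bld1 mutant cells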
# [10] = inhibitors of Sendai virus-induced IRF3 signaling, primary screen, TLR/RLR signaling modifier project, cell-based, Sendai virus stimulus, luciferase, 10K MLSCN set (AID 602276;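 active = inhibition at or above 50% at 10 µM; inactive = inhibition below 50%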;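 also: firefly luciferase from ISG56 promoter only with Renilla not read in this screen; 0% = Sendai virus plus DMSO and 100% = medium plus DMSO without virus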); details: HEK293 RL24 IRF3 luciferase reporter, at 10 µM, stronger effect = higher value
# [11] = inhibitors of poly I:C-induced TLR3 signaling, primary screen, cell-based, poly I:C stimulus, luciferase, 10K MLSCN set (AID 602277;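 active = inhibition of the reporter signal at or above 50%; inactive = inhibition below 50%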); details: HEK293-TLR3 RL24 IRF3 luciferase reporter, at 10 µM, stronger effect = higher value
# [12] = measured here: cell density z-score
# [13] = measured here: nuclear c-Myc green intensity z-score
# [14] = measured here: nuclear pErk red intensity z-score, stronger effect = higher value
# Dual specificity protein phosphatase 6 (Homo sapiens), sequence (Q16828 whole entry, looked up): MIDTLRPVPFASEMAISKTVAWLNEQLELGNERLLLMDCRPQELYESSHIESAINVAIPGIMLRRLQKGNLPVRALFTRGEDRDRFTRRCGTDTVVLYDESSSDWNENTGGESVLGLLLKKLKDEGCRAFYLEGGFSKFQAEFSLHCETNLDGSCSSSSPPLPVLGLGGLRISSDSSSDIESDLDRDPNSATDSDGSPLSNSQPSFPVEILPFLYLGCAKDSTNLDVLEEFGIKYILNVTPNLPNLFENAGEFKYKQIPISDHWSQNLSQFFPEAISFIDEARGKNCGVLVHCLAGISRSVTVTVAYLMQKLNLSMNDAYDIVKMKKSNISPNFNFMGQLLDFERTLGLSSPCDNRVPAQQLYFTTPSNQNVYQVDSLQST
# Voltage-gated potassium channel subunit beta-2 (Rattus norvegicus), sequence (P62483 whole entry, looked up): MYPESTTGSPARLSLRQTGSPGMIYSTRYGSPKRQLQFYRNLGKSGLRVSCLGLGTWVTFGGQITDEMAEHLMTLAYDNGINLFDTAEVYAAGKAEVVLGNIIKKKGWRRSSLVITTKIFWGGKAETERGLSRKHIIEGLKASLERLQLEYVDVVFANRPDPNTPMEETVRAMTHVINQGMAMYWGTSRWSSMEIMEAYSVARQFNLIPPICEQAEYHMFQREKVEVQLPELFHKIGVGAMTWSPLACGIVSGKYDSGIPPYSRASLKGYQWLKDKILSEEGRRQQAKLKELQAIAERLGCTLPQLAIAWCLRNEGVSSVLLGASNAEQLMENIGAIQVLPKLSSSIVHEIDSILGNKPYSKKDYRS
# Alpha-2C adrenergic receptor (Homo sapiens), sequence (P18825 whole entry, looked up): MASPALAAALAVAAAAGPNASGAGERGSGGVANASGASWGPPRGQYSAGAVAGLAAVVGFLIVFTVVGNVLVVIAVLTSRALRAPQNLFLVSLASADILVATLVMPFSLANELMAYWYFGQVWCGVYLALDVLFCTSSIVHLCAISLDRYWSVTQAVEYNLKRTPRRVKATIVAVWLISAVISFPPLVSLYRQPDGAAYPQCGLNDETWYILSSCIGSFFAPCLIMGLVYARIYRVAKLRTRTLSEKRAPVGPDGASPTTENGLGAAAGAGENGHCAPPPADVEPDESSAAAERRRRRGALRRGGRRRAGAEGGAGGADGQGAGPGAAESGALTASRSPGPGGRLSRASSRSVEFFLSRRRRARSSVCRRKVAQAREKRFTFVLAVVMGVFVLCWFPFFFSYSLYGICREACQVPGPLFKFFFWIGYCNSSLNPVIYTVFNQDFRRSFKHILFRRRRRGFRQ
SMILES,inhibition of aggregation [1],nuclei count [1],inhibition [2],nuclei count [2],"z-score [3, 12]","z-score [3, 13]","z-score [3, 14]",inhibition [4],fluorescence slope [5],NADPH fluorescence slope [6],slope [7],outcome [8],inhibition [9],inhibition [10],inhibition [11]
COC(=O)Nc1nc2ccc(C(=O)c3ccccc3)cc2[nH]1,-1.2% (inactive),34.6%,-48.7% (inactive),112%,1.8,-0.197,-0.901,21.2% (inactive),-0.437 (inactive),-9.9e-05 (inactive),0.0038 (inactive),inactive,-3.25% (inactive),17.6% (inactive),46.8% (inactive)
C[C@]12C=CC(=O)C=C1CC[C@H]1[C@@H]3C[C@@H](O)[C@](O)(C(=O)CO)[C@@]3(C)C[C@H](O)[C@@]12F,23.7% (inactive),50.2%,-61.6% (inactive),117%,-0.539,1.04,-0.0271,15.3% (inactive),-0.508 (inactive),-6.2e-05 (inactive),0.0055 (inactive),inactive,6.05% (inactive) and 21.3% (inactive),13.3% (inactive),37.9% (inactive)
O=C1CCc2cc(OCCCCc3nnnn3C3CCCCC3)ccc2N1,14.7% (inactive),106%,-114% (inactive),136%,0.404,-0.117,-0.524,27.1% (inactive),-0.456 (inactive),-6.4e-05 (inactive),0.00334 (inactive),inactive,3.02% (inactive) and 2.15% (inactive),-3.33% (inactive),20.5% (inactive)
CC(C)C[C@H]1C(=O)N2CCC[C@H]2[C@]2(O)O[C@](NC(=O)[C@@H]3C=C4c5cccc6[nH]c(Br)c(c56)CC4N(C)C3)(C(C)C)C(=O)N12 (some centres not stated),-4% (inactive),96.5%,-74.8% (inactive),122%,-0.747,-0.999,0.764,5.42% (inactive),-0.523 (inactive),8.6e-06 (inactive),0.00416 (inactive),inactive,-11.5% (inactive),7.85% (inactive),5.12% (inactive)
CCN1CCN(C(=O)N[C@@H](C(=O)N[C@@H]2C(=O)N3[C@@H]2SC(C)(C)[C@@H]3C(=O)O)c2ccccc2)C(=O)C1=O,2.8% (inactive),97.2%,-1.2% (inactive),101%,-0.734,-0.264,-1.18,5.42% (inactive),-0.465 (inactive),-4.7e-05 (inactive),0.0054 (inactive),inactive,-8.35% (inactive),6.7% (inactive),14.4% (inactive)
CCC(=O)O[C@]1(C(=O)CCl)[C@@H](C)C[C@H]2[C@@H]3CCC4=CC(=O)C=C[C@]4(C)[C@@]3(F)[C@@H](O)C[C@@]21C,-20.8% (inactive),56.7%,-5.8% (inactive),116%,-0.246,0.687,0.17,3.45% (inactive),-0.528 (inactive),-3.3e-05 (inactive),0.00421 (inactive),inactive,18.1% (inactive),-10.2% (inactive),-4.89% (inactive)
Cc1cn([C@H]2C=C[C@@H](CO)O2)c(=O)[nH]c1=O,-10.6% (inactive),106%,-114% (inactive),123%,-0.857,1.21,-0.244,7.39% (inactive),-0.461 (inactive),2.9e-05 (inactive),0.00508 (inactive),inactive,-4.19% (inactive) and -13.6% (inactive),16.3% (inactive),37.9% (inactive)
COc1cccc2c1C(=O)c1c(O)c3c(c(O)c1C2=O)C[C@@](O)(C(C)=O)C[C@@H]3O[C@H]1C[C@H](N)[C@H](O)[C@H](C)O1,49.1% (inactive),0.6%,92.8% (active),84%,0.473,10.2,4.38,102% (active),-0.452 (inactive),-3.6e-05 (inactive),0.00285 (inactive),inactive,33% (inactive),-34.8% (inactive),102% (active)
CCOC(=O)C1=C(C)NC(C)=C(C(=O)OC)C1c1cccc([N+](=O)[O-])c1 (configuration not stated),-10.5% (inactive),97.3%,-50.3% (inactive),103%,1.1,0.446,0.0067,19% (inactive),-0.475 (inactive),-2e-05 (inactive),0.00369 (inactive),–,5.78% (inactive) and 6.95% (inactive),12.9% (inactive),43.8% (inactive)
CN1Cc2c(N)cccc2C(c2ccccc2)C1 (configuration not stated),5.1% (inactive),95.3%,-73% (inactive),131%,-0.942,0.0925,1.7,3.45% (inactive),-0.505 (inactive),-5.7e-05 (inactive),0.00524 (inactive),inactive,70.5% (active) and 60.3% (active),9.51% (inactive),22.5% (inactive)
O=C1NC(=O)C(c2ccccc2)(c2ccccc2)N1,-21.7% (inactive),101%,23.3% (inactive),102%,0.136,-0.248,-1.03,3.59% (inactive),-0.471 (inactive),3.3e-05 (inactive),0.00448 (inactive),inactive,2.61% (inactive) and -21.3% (inactive),-7.98% (inactive),-7.53% (inactive)
CC(=O)O[C@]1(C(C)=O)CC[C@H]2[C@@H]3C=C(Cl)C4=CC(=O)CC[C@]4(C)[C@H]3CC[C@@]21C,-13.1% (inactive),100%,-108% (inactive),126%,-0.773,-0.174,-0.613,5.79% (inactive),-0.438 (inactive),-6.7e-05 (inactive),0.00452 (inactive),–,8.01% (inactive),-5.93% (inactive),38.2% (inactive)
O=C(O)CCC(=O)Nc1ccc(S(=O)(=O)Nc2nccs2)cc1,-13.3% (inactive),93.6%,-59.2% (inactive),110%,-1.01,2.12,1.88,1.38% (inactive),-0.504 (inactive),-5.7e-05 (inactive),0.00423 (inactive),inactive,5.01% (inactive),21.6% (inactive),37.7% (inactive)
CC1CCc2cc(F)cc3c(=O)c(C(=O)O)cn1c23 (configuration not stated),3.7% (inactive),100%,-103% (inactive),114%,-0.137,-0.228,0.466,13.3% (inactive),-0.526 (inactive),-7.5e-05 (inactive),0.00491 (inactive),inactive,-5.13% (inactive),9.82% (inactive),32.9% (inactive)
O=C(c1ccc(F)cc1)C1CCN(CCn2c(=O)[nH]c3ccccc3c2=O)CC1,-3.2% (inactive),96.4%,-46.9% (inactive),112%,0.976,0.365,0.163,14.6% (inactive),-0.453 (inactive),-6.9e-05 (inactive),0.00505 (inactive),inactive,4.84% (inactive) and -9.28% (inactive),0.811% (inactive),31.8% (inactive)
CCCCNC(=O)NS(=O)(=O)c1ccc(C)cc1,10.9% (inactive),99.2%,-56.6% (inactive),107%,0.542,-0.348,-1.78,9.37% (inactive),-0.454 (inactive),3.1e-05 (inactive),0.00531 (inactive),inactive,7.5% (inactive) and 29.4% (inactive),-6.27% (inactive),5.7% (inactive)
O=c1[nH]c(=O)n([C@H]2C[C@H](O)[C@@H](CO)O2)cc1F,-11.9% (inactive),10.3%,-47% (inactive),116%,0.0804,0.765,-0.71,3.59% (inactive),-0.533 (inactive),-5.3e-05 (inactive),0.00542 (inactive),inactive,-13.9% (inactive),-38.5% (inactive),15.4% (inactive)
CC(=O)[C@@]1(O)CC[C@H]2[C@@H]3C[C@H](C)C4=CC(=O)C=C[C@]4(C)[C@@]3(F)[C@@H](O)C[C@@]21C,10.8% (inactive),60.1%,-32.9% (inactive),121%,0.696,0.132,1.25,7.39% (inactive),-0.416 (inactive),-5e-05 (inactive),0.0055 (inactive),inactive,-2.25% (inactive),13.2% (inactive),38.7% (inactive)
CC(C)(C)NC[C@H](O)COc1nsnc1N1CCOCC1,-13.8% (inactive),102%,-120% (inactive),119%,-0.0639,-0.39,1.55,-10.4% (inactive),-0.502 (inactive),-5e-06 (inactive),0.00458 (inactive),inactive,-10.5% (inactive),6.87% (inactive),46.4% (inactive)
CC(=O)N[C@@H](CS)C(=O)O,7.3% (inactive),104%,-49.2% (inactive),120%,0.131,-1.67,0.657,1.48% (inactive),-0.543 (inactive),-3.7e-05 (inactive),0.0055 (inactive),inactive,3.13% (inactive) and -2.25% (inactive),11.9% (inactive),21% (inactive)
CC(=O)OC[C@H]1O[C@@H](n2ncc(=O)[nH]c2=O)[C@H](OC(C)=O)[C@@H]1OC(C)=O,14.3% (inactive),77.3%,-22.1% (inactive),116%,1.58,-1.02,0.322,-0.828% (inactive),-0.468 (inactive),-5.4e-05 (inactive),0.0044 (inactive),–,-10.6% (inactive),13.3% (inactive),-14.5% (inactive)
